# Source: PubChem (National Center for Advancing Translational Sciences (NCATS))
# Sampled rows, rich in hits. Any-hit rate of the full collection: about 10%.
# Lamin A splicing: modulators of lamin A splicing | 0.01% of 200,000 active | HeLa LMNA splicing GFP/RFP minigene ratio, 48 h | Potency, µM (titrated, usually from 46.1 µM), for inactives: at the highest dose ratio change, negative = inhibition, most hits filed as inhibitors; active = well fitted inhibition curve with a large enough effect in the signal ratio, with a control signal flat, not every such curve was filed as active; inconclusive = small, poorly fitted or top-dose-only effect, or effect the other way, or a change in a side signal; the % refers to the signal ratio; note: potency is the fitted concentration of half-maximal effect
#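 S3 HeLa stable clones carrying a lamin A-EGFP splicing minigene plus DsRed2 were seeded at 600 cells/well in Opti-MEM with 2% FBS, pin-dosed and incubated 48 h at 37°C. Acumen cytometry (488 nm) gave the GFP/RFP total-intensity ratio.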
# HPGD block: blocks human HPGD enzyme activity. purified HPGD, NADH fluorescence kinetic, PGE2 substrate. Potency, µM, for the others: top-dose activity change, negative = inhibition, most hits filed as inhibitors. 4.3% of 150,000 active. AID 894; note: potency is the fitted concentration of half-maximal effect
#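 20 nM HPGD preincubated 15 min at room temperature with compound in 50 mM Tris-HCl pH 8, 0.01% Tween 20. Started with 1 mM NAD+ and 30 uM prostaglandin E2; NADH fluorescence (360/450 nm) read 5 times over 30-s intervals, last minus first.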
# 12-hLO inh: inhibitors of human 12-lipoxygenase (ALOX12). P18054. purified 12-hLO, xylenol orange hydroperoxide absorbance. Potency, µM (doses to about 57.1 µM), for the others: at the highest dose activity change, negative = inhibition, most hits filed as inhibitors. 0.12% of 150,000 active; active = well fitted inhibition curve with a large enough effect; inconclusive = small, poorly fitted or top-dose-only effect; note: potency is the fitted concentration of half-maximal effect; nearly all actives have a fitted effect of over 55% in size
#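 Purified human 12hLO (150 nM), preincubated 15 min with compound, then 40 uM arachidonic acid for 30 min, room temperature, Hepes pH 7.0 with 0.01% Triton X-100. Hydroperoxide detected by ferrous iron/xylenol orange; 573/405 nm absorbance ratio gives reaction progress.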
# PNC inhibitor: perinucleolar compartment assembly inhibition; PC3M PTB-GFP, PNC prevalence imaging, 16 h; stronger effect = lower value; activity change (PNC), negative = inhibition, % at 10 µM; 3.1% of 140,000 active; AID 2417;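 active = readout at or below -70, meaning at least 70% loss of cells showing the perinucleolar compartment, a nuclear body marking cancer cells; inconclusive = readout between -30 and a set limit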;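 note: plate controls were DMSO wells for no effect and camptothecin positive control wells for full effect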
#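 Read-out is percentage of cells bearing a perinucleolar compartment, from automated 20x imaging of fixed, Hoechst-stained PC3M PTB-GFP cells. Cells were seeded 4 h, then exposed 16 h to compound (23 nl of library stock) in duplicate plates.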
# ALDH1A1 block: blocks purified human ALDH1A1 activity; P00352; Purified ALDH1A1, NADH fluorescence, propionaldehyde substrate; Potency, µM (titrated, usually from 75.3 µM), inactives show at the highest dose activity, negative = inhibition, most hits filed as inhibitors; 7.3% of 220,000 active;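 note: potency is the fitted concentration of half-maximal effect; plate controls were no enzyme wells and a reference inhibitor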
# Target sequence (P00352 whole entry, looked up): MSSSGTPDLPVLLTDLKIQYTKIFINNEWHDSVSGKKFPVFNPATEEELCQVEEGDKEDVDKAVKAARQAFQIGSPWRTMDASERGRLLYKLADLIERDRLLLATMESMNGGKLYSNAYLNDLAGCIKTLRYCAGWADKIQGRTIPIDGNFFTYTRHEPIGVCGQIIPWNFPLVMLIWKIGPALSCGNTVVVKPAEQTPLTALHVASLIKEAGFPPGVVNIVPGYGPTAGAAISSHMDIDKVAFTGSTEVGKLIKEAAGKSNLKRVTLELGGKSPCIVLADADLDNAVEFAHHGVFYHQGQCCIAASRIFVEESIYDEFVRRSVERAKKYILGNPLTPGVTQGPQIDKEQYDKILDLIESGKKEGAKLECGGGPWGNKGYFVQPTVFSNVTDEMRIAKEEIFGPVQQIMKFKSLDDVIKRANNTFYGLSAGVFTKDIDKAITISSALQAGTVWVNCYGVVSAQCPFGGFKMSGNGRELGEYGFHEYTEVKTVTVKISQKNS
# * = called active by the depositor; ? = inconclusive; nt = no result shown; [ ] = remark or other dose. Unless noted, calls come from the whole dose curve; as a rule, active = well fitted inhibition curve with a large enough effect (not every such curve was filed as active); inconclusive = small, poorly fitted or top-dose-only effect, or another doubt; inactive = no such curve, though single readings can be large or run the other way. Unless noted, % is set by controls: 0 for no effect and ±100 for the full control effect.
SMILES,Lamin A splicing,HPGD block,12-hLO inh,PNC inhibitor,ALDH1A1 block
c1cncc(-c2cncnc2NC2CCNCC2)c1,-9%,nt,nt,nt,25µM*
CCOC(=O)c1[nH]c(C)c(C(=O)NCc2ccccn2)c1C,-10%,-7%,2%,-100*,0%
O=C(O)Cn1cccc1C(=O)c1ccccc1,?,-23%,?,?,14µM*
CCOc1ccc(NC(=O)CSc2nc3ccccc3c(=O)n2CCNC(C)=O)cc1,?,-4%,-6%,-107*,-11%
COc1ccc(Cn2ccnc2SCC(=O)Nc2ccc3c(c2)OCCO3)cc1,4%[46 µM],nt,nt,nt,nt
CCCS(=O)(=O)N1CCC(C(=O)NC2CCCC(C)C2C)CC1 (centres undefined),1%,-13%,1%,-16,-4%
Cc1cccc2cc3c(nc12)SC(=NCC1CCCO1)N(Cc1ccco1)C3 (centres undefined),-8%,nt,-27%,-27,4.5µM*
COc1ccc(C(=O)N2CCC3(CCCN(C(=O)NC(C)C)C3)CC2)cc1,nt,-2%,-1%,nt,13%
CCc1ccc(S(=O)(=O)Nc2ccc3[nH]c(=O)sc3c2)cc1,0%[46 µM],nt,nt,nt,nt
COc1ccc(C2=NN(CN3C(=O)C(=O)c4ccccc43)C(c3ccc(C)cc3)C2)cc1 (centres undefined),-12%,-7%,-23%,24,0.56µM*
CNC(=S)N(Cc1cccs1)Cc1cc2cc(OC)ccc2[nH]c1=O,-3%,?,0%,-22,?
CCn1c(O)c(N=NC(=S)NCC2CCCO2)c2ccccc21 (centres undefined),?,nt,nt,nt,0.5µM*
COc1ccc(C(=O)c2ccc(OC)c(Br)c2)cc1Br,-4%,-16%,-1%,?,20µM*
O=C(NCc1ccc(Cl)cc1)C(=O)NCC(c1cccnc1)N1CCN(c2ccccc2)CC1 (centres undefined),-28%[46 µM],nt,nt,nt,nt
CSc1ccccc1C(=O)N1CCN(c2ccc(F)cc2)CC1,6%,-14%,-1%,7,5%
CC(C)c1nnc(SCC(=O)NCCC2=CCCCC2)n1N,-10%,16µM*,0%,?,20µM*
CC1CCCCN1C(=O)/C=C/c1ccccc1[N+](=O)[O-] (centres undefined),nt,nt,nt,nt,-1%
COCCCn1c(SCC(=O)NC2CCCC2)nnc1-c1ccco1,8%,-14%,2%,-107*,13µM*
COc1ccc(CNC(=O)c2ccccc2[N+](=O)[O-])cc1,17%,11µM*,-23%,59,11%
COc1ccc(-n2c(C)cc(C(=O)CN3C(=O)c4ccccc4C3=O)c2C)cc1,-5%,-11%,4%,?,?
Cc1ccc(NCc2nnc(SCC#N)o2)c(C)c1,-3%,-16%,-5%,-100*,-15%
Cc1cccc(-n2nnnc2SC(C)C(=O)NCCC2=CCCCC2)c1 (centres undefined),12%,-24%,-7%,-3,5µM*
C=CCn1c(SCc2ccccc2C#N)nnc1-c1cc(Br)ccc1O,-11%,14µM*,-5%,?,-5%
CC(C)(C)NCC(=O)c1c[nH]c2ccccc12,-15%,-17%,0%,27,18µM*
C=CCn1c(-c2cc(OC)cc(OC)c2)n[nH]c1=S,12%,-28%,-4%,-28,22µM*
SMILES,Lamin A splicing,HPGD block,12-hLO inh,PNC inhibitor,ALDH1A1 block
Cc1ccc(C#N)cc1,nt,3%,-3%,nt,32µM*
Cc1nc(NCc2ccccc2)c2nc(-c3ccccc3)n(CCCN3CCOCC3)c2n1,nt,?,2%,nt,?
O=C(C1c2ccccc2Oc2ccccc21)N1CCN(c2ccc(Cl)cc2)CC1,5%,-14%,7%,-89*,-1%
COC(=O)CN1C(=O)C(C)(C)c2cc(S(=O)(=O)Nc3ccc(Br)cc3F)ccc21,-2%[46 µM],nt,nt,nt,nt
COc1ccccc1/C=C1\CCCC2=C1Nc1nnnn1C2c1ccccc1OC (centres undefined),?,-16%,-3%,-1,25µM*
CCCC(=O)OCc1cnc(C)c2oc(=O)c(C(=O)Nc3cccc(C(F)(F)F)c3)cc12,-27%[46 µM],nt,nt,nt,nt
Cc1cc(C)cc(N2C(=O)CC(Sc3ncn[nH]3)C2=O)c1 (centres undefined),?,nt,nt,nt,2µM*
COc1cccc(-c2cc(C(=O)NCCN3CCOCC3)no2)c1,-5%,-4%,-1%,18,4%
CCCCN(CC)C(=O)CSc1nc2n[nH]c(C)c2c(=N)n1-c1ccc(CC)cc1,-5%[46 µM],nt,nt,nt,nt
C1CCC(c2nn3c(-c4n[nH]c5c4CCC5)nnc3s2)CC1,-8%,nt,-15%,?,?
O=C(c1cccc(F)c1)N1CCC2(CC1)CN(c1ccccc1)C2,nt,-8%,-14%,nt,?
O=C1CCCc2cc3c(cc21)CC1(C3)Cc2cc3c(cc2C1)C(=O)CCC3,nt,nt,nt,nt,-7%
COc1cc(/C=C\c2ccc(OC)cc2OC)cc(OC)c1,nt,?,-7%,nt,?
Cc1cc(OCC(=O)NC(C)c2ccccc2)ccc1[N+](=O)[O-] (centres undefined),-8%[46 µM],nt,nt,nt,25µM*
COc1ccc(OC)c(N(CC(=O)Nc2cccnc2)S(=O)(=O)c2ccc(OC)c(OC)c2)c1,-7%,16µM*,0%,-109*,9%
CCN1CCCC1Cn1c(-c2ccccc2)nc2c(NC3CCCCC3)nc(C)nc21 (centres undefined),nt,-24%,0%,nt,?
CCCCCCOC(=O)C1(O)CC2OC1(C)n1c3ccccc3c3c4c(c5c6ccccc6n2c5c31)C(=O)NC4 (centres undefined),nt,-12%,-2%[0.00818 µM],nt,-3%
CCc1ccc(NC(=O)c2cc(C(C)C)on2)cc1,0%,-24%,4%,11,?
CCOC(=O)[C@]1(C(NC(=O)OC)c2cccc(F)c2)CCCC1=O (some centres undefined),nt,nt,nt,nt,15%[13.5 µM]
CCC/C=C(\CCC)C(NS(=O)(=O)c1ccc(Cl)cc1)c1ccc(C(=O)OC)cc1 (centres undefined),nt,-16%,-4%,nt,?
O=C(COc1ccc(/C=N/NC(=O)c2cc3ccccc3o2)cc1Cl)Nc1ccccc1,-2%,?,-1%,-119*,?
CC(C)(/C=N/O)/[N+]([O-])=C/C=[N+](\[O-])C(C)(C)/C=N/O,0%,-15%,-2%,-13,?
CC(C)C(=O)N1CCN(c2ccc([N+](=O)[O-])c(NC(C)c3ccccc3)c2)CC1 (centres undefined),-6%,-18%,-8%,-2,22µM*
CCOC(=O)N1CCN(C(=O)Cc2ccc(Cl)cc2)CC1,-5%,nt,-6%,?,-5%
CCn1cc(S(=O)(=O)c2ccc(C)cc2C)c(=O)c2cc(F)c(N3CCCCC3)cc21,-9%[46 µM],nt,nt,nt,nt
Cc1ccc(NC(=O)CNc2ccc(OC(C)C)cc2)cc1,-5%,-8%,-21%,16,7.1µM*
O=C(Nc1ccc2nc(-c3ccco3)[nH]c2c1)c1cccs1,-7%,?,9%,326,7.1µM*
O=C(NCc1ccccc1)N[C@@H](Cc1c[nH]c2ccccc12)C(=O)O,1%,nt,-9%,2,-2%
Cn1c(NC(=O)COc2ccccc2)cc(=O)n(C)c1=O,7%,-7%,2%,50,25µM*
O=C(Cc1noc2ccccc12)Nc1ccc(Cl)cc1,?,-1%,-4%,6,4%
